Measurements published in PubChem BioAssay AID720518 (National Center for Advancing Translational Sciences (NCATS), 2013).
Records with an inconclusive call do not appear. A call without a number means that no potency is given here. Activity calls are given as the source filed them. Calls come from the whole dose curve.

Test: qHTS for Inhibitors of Cell Surface uPA Generation: Wild-type Protective Antigen (WT-PrAg) Counterscreen for Cherry-picked Compounds
Conditions: cells, WT protective antigen toxicity counterscreen; series mostly up to 115 µM

Compound	Potency
CC(=O)Nc1ccc(NC(=O)CCCCCN2C(=O)c3ccccc3C2=O)cc1	inactive
CC(=O)c1ccc(OCCCCOc2ccc(C(C)=O)cc2)cc1	inactive
Cc1cc2c(cc1S(=O)(=O)Nc1ccc(F)cc1)n(C)c(=O)c(=O)n2C	inactive
CCC(C)Sc1nnc(NS(=O)(=O)Cc2ccccc2)s1 (stereo unspecified)	inactive
CCCCNc1nnc(SCC(=O)c2c(N)n(CCC)c(=O)[nH]c2=O)s1	inactive
O=S(=O)(NCCc1ccccc1F)c1cccc(S(=O)(=O)N2CCOCC2)c1	inactive
